Screens deposited in PubChem BioAssay by National Center for Advancing Translational Sciences (NCATS).
GALC G270D act = galactocerebrosidase G270D activity enhancement, cell-based | P54803 | 145M-Twi-hGALC-G270D cells (Twitcher mouse brain line with human GALC G270D), HMU-beta-Gal fluorescence, 48 h | Potency, µM (titrated, usually from 57.5 µM), most hits filed as activators | 0.1% of 45,000 active; note: potency is the fitted concentration of half-maximal effect; 0% is about no effect; nearly all actives have a fitted effect of over 65% in size
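Fluorogenic HMU-b-Gal hydrolysis (0.1 mM final, pH 5.2 citrate-phosphate with 1 mg/mL sodium taurocholate; carbonate stop buffer) measures mutant GALC activity after compound treatment of live 145M-Twi Twitcher brain cells stably carrying human GALC-G270D, with wild-type GALC line alongside; activation sought.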
p53null 32C kill = selectivity test: cytotoxicity in p53 null cells, permissive temperature | H1299-neo p53 null cells, ATP luminescence, 24 h, 32C | Potency, µM (titrated, usually from 46.1 µM), for the others: top-dose activity change, negative = cytotoxicity, usual class: cytotoxic | 0.62% of 55,000 active | AID 903;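 note: potency is the fitted concentration of half-maximal effect; 0% = DMSO only and -100% = full killing by 100 µM tamoxifen; nearly all actives have a fitted effect of over 55% in size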
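H1299-neo, 600 cells/well; overnight 37C; cpd up to 46 uM, 24 h at 32C; ATPlite luminescence after 20 min RT; normalized to DMSO (0%) and tamoxifen 100 uM (100% kill); Hill-fit AC50.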
OvCa metastasis = inhibitors of ovarian cancer cell adhesion and invasion in omental model; SKOV3ip1-GFP adhesion/invasion on 3D omental model, fluorescence; Potency, µM (highest dose often 45.8 µM), inactives show top-dose activity change, negative = inhibition, usual class: inhibitors; 0.1% of 46,000 active;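 note: potency is the fitted concentration of half-maximal effect; plate controls were DMSO wells for no effect and tomatine positive control wells for full effect; nearly all actives have a fitted effect of over 65% in size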
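Adhesion/invasion was scored as fixed GFP-labeled SKOV3ip1 cell counts (488/509 nm), normalized to DMSO and tomatine controls. Cancer cells in serum-free medium, with four compound doses (0.36-46 umol/L), sat 2 hr at RT then 16 hr at 37 C on a 48 hr fibroblast/mesothelial/ECM culture.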
DRV1 agonist = agonists of human resolvin D1 receptor DRV1 (GPR32); O75388; CHO-K1 GPR32 beta-arrestin PathHunter luminescence, 90 min; zero percent set by DMSO-only wells; activation, % at 76.9 µM; 2.5% of 48,000 active; AID 1346428;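 active = activation of at least 60% and not above a set upper limit, about 1 call in 100 departs from these limits; inconclusive = activation of 40% to 60%, or above that upper limit; inactive = activation under 40%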; note: 0% is about no effect
Target sequence (O75388 whole entry, looked up): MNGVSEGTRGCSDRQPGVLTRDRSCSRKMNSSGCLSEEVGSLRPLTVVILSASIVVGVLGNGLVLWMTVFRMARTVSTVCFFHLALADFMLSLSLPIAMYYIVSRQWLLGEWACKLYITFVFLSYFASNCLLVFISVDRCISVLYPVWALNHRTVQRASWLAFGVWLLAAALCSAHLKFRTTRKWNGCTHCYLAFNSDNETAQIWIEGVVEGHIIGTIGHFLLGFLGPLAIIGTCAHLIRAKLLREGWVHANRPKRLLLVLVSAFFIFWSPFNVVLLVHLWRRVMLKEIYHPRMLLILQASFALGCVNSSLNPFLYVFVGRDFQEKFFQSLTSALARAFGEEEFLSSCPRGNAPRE
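Agonism was scored as beta-arrestin recruitment to ProLink-fused GPR32 in stably transfected CHO-K1 cells, giving a chemiluminescent beta-Gal signal; compounds were incubated 90 min at 37 °C.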
NTMT1 inh = NTMT1 methyltransferase inhibition. NTMT1 MTase-Glo SAH luminescence, purified enzyme. Potency, µM (top dose mostly 114 µM), inactives show top-dose activity change, negative = inhibition, hits mostly inhibitors. 2.5% of 59,000 active. AID 1645870;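 note: potency is the fitted concentration of half-maximal effect; plate controls were DMSO vehicle for no effect and no enzyme for full effect; nearly all actives have a fitted effect of over 65% in size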
Target sequence (Q9BV86 whole entry, looked up): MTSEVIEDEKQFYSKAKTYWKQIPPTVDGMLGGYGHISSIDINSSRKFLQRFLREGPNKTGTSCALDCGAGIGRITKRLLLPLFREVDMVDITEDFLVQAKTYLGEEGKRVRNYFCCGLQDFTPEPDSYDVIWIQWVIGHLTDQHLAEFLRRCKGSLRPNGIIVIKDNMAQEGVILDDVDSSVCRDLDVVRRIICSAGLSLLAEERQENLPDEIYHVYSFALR
p53null 39C kill = selectivity test: cytotoxicity in p53 null cells, nonpermissive temperature. AID 904. Potency, µM (titrated, usually from 46.1 µM), for the others: top-dose activity, negative = cell killing, usual class: cytotoxic. 0.97% of 55,000 active. H1299 p53-null (neo) cells, 39C, ATPlite viability, 24 h;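 note: potency is the fitted concentration of half-maximal effect; 0% = DMSO only and -100% = full killing by 100 µM tamoxifen; nearly all actives have a fitted effect of over 50% in size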
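ATP-luminescence viability readout (ATPlite, 20 min RT) after 24 hr compound treatment at 39C of H1299-neo or H1299-p53A138V cells; titration up to 46 uM; normalized to DMSO and 100 uM tamoxifen; Hill-fit AC50.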
* marks the source's active call; other numbers are inactive results; i = inactive; ? = inconclusive; nt = not tested or not shown; ! = a repeat was not active; [ ] = dose if it differs, or a comment. Only some compounds are listed: those with a hit (about 4% of all), similar ones and a draw of the others. Unless noted, calls come from the whole dose curve; as a rule, active = well fitted curve in the direction sought with a large enough effect; inconclusive = small, poorly fitted or top-dose-only effect, or another doubt; inactive = no such curve, though single readings can be large; an effect the other way counts as inactive or inconclusive.

SMILES	GALC G270D act	p53null 32C kill	OvCa metastasis	DRV1 agonist	NTMT1 inh	p53null 39C kill
Cc1ccc(-c2nc3scc(CCNS(=O)(=O)c4ccc(Oc5ccccc5)cc4)n3n2)cc1	i	-12.1%	-15.3%	-4.7	12.1%	24.8%
Cc1cc(NS(=O)(=O)c2ccc(N(C)C(=O)Cc3ccc(Cl)c(Cl)c3)cc2)no1	nt	nt	nt	nt	-7.7%	nt
O=C(CSc1nnc(-c2ccc([N+](=O)[O-])cc2)o1)Nc1ccccc1	i	?	i	-43.2	7.6%	6.31µM*
Cc1ccccc1C(=O)Nc1cccc(NC(=O)c2ccc(C(C)(C)C)cc2)c1	i	12.6µM*	?	-5.5	-9.2%	?
CNC(=O)c1cc2c(s1)CCCCCC2	nt	-17.9%	nt	nt	nt	-9.0%
CCCn1c(/C=C/c2ccccc2)nc2ccccc21	i	15.8µM*	-0.9%	2.4	?	?
Cc1ccc2c(CNCc3cccs3)c(C(=O)O)n(Cc3ccc(F)cc3)c2c1	i	-3.5%	-6.0%	91.9*	17.6%	-8.9%
COc1ccc(OC)c(CCNC(=O)C(C)n2nc(C)c3c(C)n(-c4ccc(C)cc4)nc3c2=O)c1 (stereo unspecified)	i	1.8%	i	8.5	89.1µM*	-1.2%
CC1CCN(c2csc3ccc(F)cc3c2=O)CC1	i	-25.7%	7.4%	4.2	-20.2%	-10.5%
O=S(=O)(Nc1ccccc1)c1ccc(NCc2cccc(Cl)c2O)cc1	nt	nt	nt	nt	-2.7%[57.5 µM]	nt
CCc1ccccc1Nc1cc(C(=O)NCCCN(C)C2CCCCC2)c2ccccc2n1	i	11.5%	-12.5%	78.5*	?	-25.9%
Cc1cccc(N(C)S(=O)(=O)c2nnc(NC(=O)c3cccs3)s2)c1	i	9.7%	-3.7%	73.2*	14.4%	-12.2%
COc1ccc(C#Cc2ccc(C(=O)N3CCC[C@@H](CO)C3)cc2)cc1	nt	nt	nt	nt	-2.2%[57.5 µM]	nt
O=C(CCCCSc1nnc(-c2cccc3ccccc23)o1)Oc1ccc(F)cc1	nt	nt	nt	nt	13.7%	nt
CCCCOc1cccc(C(=O)Nc2ccc3oc(-c4cccnc4)nc3c2)c1	i	6.0%	4.6%	12.0	-3.4%	-2.9%
O[C@@H](COc1cccc2ncccc12)CN1CCN(C2c3ccccc3[C@@H]3[C@H](c4ccccc42)C3(F)F)CC1 (stereo partly specified)	i	nt	-19.6%	7.9	79.4µM*!	nt
CC[N+](CC)(CC)CCOc1cccc(OCC[N+](CC)(CC)CC)c1OCC[N+](CC)(CC)CC	i	nt	21.5%	-7.0	8.91µM*!	nt
COC(=O)c1ccc2c(c1)[nH]c1ncnc(NCCCN3CCCCC3)c12	nt	nt	nt	nt	0.0%[57.5 µM]	nt
Cc1cc(OC(=O)c2cc(-c3ccc4c(c3)OCCO4)on2)ccc1Cl	i	-27.4%	i	-34.1	8.6%	15.8µM*
O[C@@H](CNC[C@H](O)[C@H]1CCc2cc(F)ccc2O1)[C@@H]1CCc2cc(F)ccc2O1	i	nt	-6.1%	62.4*	-8.0%[57.5 µM]	nt
Cc1ccc(C)c(NC(=O)N2CCN(C)c3ncccc32)c1	i	-5.6%	-9.2%	10.0	14.3%	-15.4%
O=C(c1ccccc1F)N1c2nc(-c3ccco3)nn2C2(CCCCC2)[C@@H]2CCCC[C@@H]21	i	-0.6%	i	-48.1	50.1µM*	9.9%
CN(C)C(=S)SC(=S)N(C)C	i	nt	nt	-15.0	25.1µM*	nt
Cc1cc(=O)oc2cc(O)ccc12	28.2µM*	nt	-10.2%	-7.1	4.9%	nt
CS(=O)(=O)c1ccc(C(=O)OCC(=O)N2Cc3ccccc3C2)cc1[N+](=O)[O-]	nt	nt	nt	nt	-22.3%[57.5 µM]	nt
SMILES	GALC G270D act	p53null 32C kill	OvCa metastasis	DRV1 agonist	NTMT1 inh	p53null 39C kill
CCOC(=O)c1ccc2c(c1)c(C(C)=O)c(C)n2-c1ccc(OC)cc1	nt	nt	nt	nt	-2.4%	nt
C=CC(=O)N1CC[C@@H](Oc2nc(Nc3ccc(N4CCC(N5CCN(C)CC5)CC4)cc3)c(C(N)=O)nc2CC)C1	nt	nt	nt	nt	3.98µM*	nt
CN(Cc1ccccc1)C(=O)c1cc2c(s1)-c1ccc(Cl)cc1SC2	i	-6.6%	0.2%	-23.4	-3.9%	2µM*
COc1ccccc1Nc1nc(-c2ccccc2F)nc2ccccc12	i	1.0%	-0.2%	-17.1	1.7%	5.4%
COc1cc2nc(-c3cc(F)ccc3O)nc(N[C@@H]3CNC[C@H]3C(C)(C)O)c2cc1OC	nt	nt	nt	nt	28.2µM*	nt
Cc1sc2c(c1C)c(=O)n(Cc1ccccc1)c(=O)n2Cc1ccc(F)cc1	i	10.8%	1.8%	1.9	-4.4%	?
Cc1c(-c2ccccc2)oc2c(C(=O)OCCN3CCCCC3)cccc2c1=O	i	nt	nt	?	?	nt
Cc1ccc(Cl)cc1NC(=O)c1cc(-c2ccc3c(c2)OCCO3)on1	i	?	36.1%	4.2	-13.8%	?
O=C(Nc1ccccc1C(F)(F)F)N1Cc2ccccc2Oc2ncccc21	i	-4.2%	7.1%	-19.6	3.5%	-14.6%
CN(C)c1ccc(CNC(=O)Cn2c(=O)oc3cc(S(=O)(=O)N4CCCCCC4)ccc32)cc1	i	1.2%	-1.1%	112.7*	5.1%	18.6%
O=C(COc1ccc(F)cc1)Nc1ccc2nc(SCCOc3ccccc3)sc2c1	i	-3.6%	i	26.4	-3.0%	2.9%
O=C(CCNS(=O)(=O)c1ccc2c(c1)CCN2C(=O)C1CC1)Nc1ccc(F)cc1F	i	0.5%	-28.1%	84.6*	1.3%	-5.2%
COc1ccc(NC(=O)Cn2c(SCc3ccc(F)cc3)nc3cccnc32)cc1OC	i	?	-9.0%	26.1	-2.3%	?
Cc1ccc(NC(=O)/C(C#N)=C/c2cc(C)n(-c3ccc(Br)cc3)c2C)cc1C	i	-0.7%	?	63.0*	-9.4%	-2.0%
CCc1ccc2nc(Nc3cc(Cc4ccccc4)nc(NC4CCC(O)CC4)n3)sc2c1 (stereo unspecified)	nt	nt	nt	nt	6.9%	nt
C/C=C(\C)C(=O)OCC1OC(OC2OC(COC(=O)/C(C)=C/C)C(OC3OC(CO)C(OC(=O)/C(C)=C/C)C(OC(=O)/C(C)=C/C)C3O)C(O)C2O)C(O)C(O)C1OC1OC(CO)C(OC(=O)/C(C)=C/C)C(OC(=O)/C(C)=C/C)C1O (stereo unspecified)	nt	nt	nt	nt	-9.8%[12.6 µM]	nt
CCC(=O)N1CCc2cc(Br)cc(S(=O)(=O)N3CCCC(C(=O)Nc4ccc(OC)cc4OC)C3)c21 (stereo unspecified)	i	5.0%	6.5%	2.1	89.1µM*	-4.0%
CN(C)CCN(C)C(=O)c1ccc(NC(=O)Nc2ccc(-c3nc(N4CCOCC4)c4ccn(CC(F)(F)F)c4n3)cc2)cc1	nt	nt	?	nt	22.4µM*!	nt
CC(=O)Nc1cccc(-c2nnc(SCC(=O)c3ccc([N+](=O)[O-])cc3)o2)c1	i	-0.6%[9.22 µM]	3.9%	?	14.4%	-10.3%
O=C(COc1ccc(F)cc1)Nc1ccc2nc(SCc3ccccc3)sc2c1	i	-10.4%	2.3%	0.1	?	-1.8%
